Assay outcomes (PubChem)
Sampled rows, rich in hits. Any-hit rate of the full collection: about 18%.
DT40 TDP1 CPT: qHTS for Inhibitors of human tyrosyl-DNA phosphodiesterase 1 (TDP1): qHTS in cells in presence of CPT. chicken DT40 Tdp1-/-;hTDP1 cells + 20 nM CPT, ATP luminescence, 48 h. Potency, µM (top dose mostly 46.2 µM), for the others: top-dose activity change, negative = growth inhibition, most hits filed as inhibitors. 420,000 compounds, 12% hits. AID 686979, 2013; note: potency is the fitted concentration of half-maximal effect; nearly all actives have a fitted effect of over 55% in size
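Chicken DT40 Tdp1-/- cells complemented with human TDP1, 400 cells/well, exposed to compounds plus 20 nM camptothecin for at least 48 h at 37 C; viability read as ATP content by CellTiter-Glo luminescence.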
DT40 TDP1 no CPT: qHTS for Inhibitors of human tyrosyl-DNA phosphodiesterase 1 (TDP1): qHTS in cells in absence of CPT | DT40 Tdp1-/- hTDP1 cells, no CPT, ATP luminescence, 48 h | Potency, µM (highest dose often 46.2 µM), for the others: top-dose activity change, negative = growth inhibition, actives largely listed as inhibitors | 420,000 compounds, 15% hits | AID 686978, 2013; note: potency is the fitted concentration of half-maximal effect; nearly all actives have a fitted effect of over 55% in size
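Camptothecin absent (DMSO only). Human TDP1-complemented DT40 knockout cells, 400 cells/well, 37 °C for minimum 48 hr; ATP measured via CellTiter-Glo, 30 min dark incubation, luminescence.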
IL1B secr inh: qHTS for Inhibitors of Inflammasome Signaling: IL-1-beta AlphaLISA Primary Screen; THP-1 LPS/ATP IL-1B secretion, AlphaLISA, 16 h; hits give low values; activity change, % at 57.5 µM; 360,000 compounds, 4.7% hits; AID 743279, 2014; in the data active = activity change below about -50%; inconclusive = mostly about -30% to -49%
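Secreted IL-1B measured by AlphaLISA bead assay after 16 h compound exposure of THP-1 cells; compounds (final up to 57.5 uM) added 1 h before LPS (250 ng/mL) and ATP (1.25 mM) stimulation; lower signal means less secretion.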
CtBP-E1A inh: qHTS Assay for Inhibitors of the CtBP/E1A Interaction; CtBP / adenovirus E1A interaction (AlphaScreen); AlphaScreen GST-E1A/His-CtBP binding, 1536-well; hits give low values; activity change, % (no concentration beside the values); 340,000 compounds, 0.49% hits; AID 651724, 2012; in the data active = activity change below about -65%; inconclusive = mostly about -30% to -63%
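AlphaScreen with 125 nM GST-E1A and 125 nM His-CtBP (5X stocks) in Tris pH 8.0, 300 mM NaCl, BSA, Tween 20, TCEP. Compounds preincubated 2 h at 37 deg C, then glutathione donor/nickel acceptor beads added for 1 h at 37 deg C in dark.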
Six1-Eya2 blk: qHTS Assay for Inhibitors of the Six1/Eya2 Interaction; AlphaScreen GST-Six1/His-Eya2 binding, biochemical; hits give low values; activity change, % (no concentration beside the values); 360,000 compounds, 0.56% hits; AID 651725, 2012; in the data active = activity change below about -65%; inconclusive = mostly about -30% to -63%
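Six1/Eya2 binding was read as AlphaScreen signal after compounds were pinned into GST-Six1 plus His-tagged Eya2 (5X stock 250/500 nM) in pH 8.0 Tris/NaCl/TCEP buffer, beads added, then incubated 1 h, 37 C, dark.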
TDP1 inh: qHTS Assay for Inhibitors of Tyrosyl-DNA Phosphodiesterase (TDP1); Potency, µM (titrated, usually from 130 µM), without a hit: top-dose activity change, negative = inhibition, usual class: inhibitors; Tyrosyl-DNA phosphodiesterase 1 (Homo sapiens), Q9NUW8; recombinant TDP1, AlphaScreen DNA substrate cleavage; 350,000 compounds, 0.28% hits; note: potency is the fitted concentration of half-maximal effect; nearly all actives have a fitted effect of over 40% in size
Target sequence (Q9NUW8 whole entry, looked up): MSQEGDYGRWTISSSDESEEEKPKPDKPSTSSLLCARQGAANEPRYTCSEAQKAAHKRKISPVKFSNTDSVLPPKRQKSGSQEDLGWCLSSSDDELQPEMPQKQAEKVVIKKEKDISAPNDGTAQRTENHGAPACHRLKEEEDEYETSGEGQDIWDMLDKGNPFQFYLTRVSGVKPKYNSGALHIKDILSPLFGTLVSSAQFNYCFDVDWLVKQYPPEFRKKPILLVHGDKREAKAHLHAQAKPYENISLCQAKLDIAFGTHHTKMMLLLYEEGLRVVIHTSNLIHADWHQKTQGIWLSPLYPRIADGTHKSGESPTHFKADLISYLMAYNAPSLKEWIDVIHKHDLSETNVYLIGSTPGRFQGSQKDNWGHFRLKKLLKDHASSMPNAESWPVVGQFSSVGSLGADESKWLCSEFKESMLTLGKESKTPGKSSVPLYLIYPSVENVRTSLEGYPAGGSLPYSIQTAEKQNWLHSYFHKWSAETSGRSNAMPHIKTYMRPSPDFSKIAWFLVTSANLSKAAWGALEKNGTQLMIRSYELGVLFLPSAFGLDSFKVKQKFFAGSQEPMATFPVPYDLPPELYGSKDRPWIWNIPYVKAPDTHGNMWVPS
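Steps: enzyme plus compound, 15 min RT; add biotin/phosphotyrosine-FITC oligonucleotide (15 nM final), react 5 min; add donor/acceptor beads (10 ug/ml final), 10 min; read AlphaScreen. Tdp1 at 1 nM final.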
The depositor's hits bear a star; ? = inconclusive; . = no result shown; [ ] = dose if it differs, or a comment. Unless noted, calls come from the whole dose curve; as a rule, active = well fitted curve in the direction sought with a large enough effect; inconclusive = small, poorly fitted or top-dose-only effect, or another doubt; inactive = no such curve, though single readings can be large; an effect the other way counts as inactive or inconclusive. % is set by controls: 0 for no effect and ±100 for the full control effect.

SMILES	DT40 TDP1 CPT	DT40 TDP1 no CPT	IL1B secr inh	CtBP-E1A inh	Six1-Eya2 blk	TDP1 inh
COc1ccc(NC(=O)/C(C#N)=C/c2ccc(C)o2)cc1	-23.3%	?	.	.	.	3.1%[12.3 µM]
CCN(CC)CCn1c(SCC(=O)Nc2ccc3c(c2)CCC3)nc2ccccc2c1=O	?	2.31µM*	?	.	-0.7	1.1%[56.1 µM]
COc1ccc(Cl)cc1NC(=O)C(=O)N/N=C/c1cc(C)n(-c2ccc(C)cc2)c1C	?	?	-0.8	6.5	-9.1	4.5%
Cc1ccccc1NS(=O)(=O)c1ccc(C(=O)N2CCCCCC2)cc1	?	?	2.3	-17.9	5.9	1.5%[0.505 µM]
CCCCCc1nnc(NC(=O)C(=O)OCC)s1	8.9%	12.4%	9.7	-0.9	2.8	1.0%
COc1ccc(N2CCN(Cc3cc4c(cc3Br)OCCO4)CC2)cc1	?	?	-67.7*	-26.9	?	5.1%[0.0935 µM]
CC(C)(C)C(=O)Nc1sc2c(c1C#N)CCC2	-0.2%	0.4%	14.8	-0.1	3.0	0.0%
O=C(Nc1cccnc1)C1Cc2c(-c3ccc4c(c3)OCO4)ccnc2O1 (stereo not drawn)	20.6µM*	1.03µM*	-56.8*	0.7	-8.8	.
COc1ccc(NC(=O)Nc2ccc3c(c2)C(=O)N([C@@H](C)CO)C[C@@H](C)[C@@H](CN(C)CC2CCCCC2)O3)cc1	?	23.1µM*	-1.7	0.2	-7.7	3.6%
CC(Sc1cn(CCNC(=O)c2ccccc2F)c2ccccc12)c1ccccc1 (stereo not drawn)	?	20.6µM*	.	.	.	4.5%
CC(C)(C)c1ccc(/C=C/C(=O)NCCCN2CCOCC2)cc1	?	?	-1.5	5.7	7.9	.
COc1ccc(OC)c(C(=O)c2ccc(C(=O)c3cc(OC)ccc3OC)cc2)c1	?	?	-75.1*	6.0	-2.0	8.8%
COc1ccccc1Cc1nc2ccccc2nc1SCC(=O)Nc1cc(Cl)ccc1OC	?	?	.	.	.	5.4%
CCOC(=O)c1c(C)n(-c2ccccc2)c2ccc(OCCN(C)C)cc12	?	?	-80.2*	-17.5	-14.1	.
O=c1cc(Nc2ccc3c(c2)OCCO3)[nH]c(=O)n1-c1ccc(Br)cc1	?	?	1.7	8.6	2.9	-0.7%
Cc1ccc(-c2noc(-c3ccccc3OCC(=O)Nc3ccccc3[N+](=O)[O-])n2)cc1	-5.4%	15.0%	.	.	.	14.3%
O=C(Nc1ccc(N2CCOCC2)c(Cl)c1)c1cc(F)c(F)cc1Cl	?	?	-58.0*	3.3	1.4	3.0%
NS(=O)(=O)c1ccc(NC(=S)Nc2nn(Cc3ccc(Cl)cc3Cl)cc2Cl)cc1	?	?	-18.4	-3.2	5.6	5.9%
NC(=O)C1CCN(c2ncnc3c2cnn3-c2ccccc2)CC1	-18.0%	-2.2%	.	.	.	9.3%
COC(C[C@@H]1O[C@H]1C(=O)[C@@H](C)OCc1ccccc1)OC	18.4µM*	-70.1%	?	1.2	4.2	.
C=CCNC(=O)/C(C#N)=C/c1c(C)nn(-c2ccccc2)c1Cl	?	?	-67.9*	-7.9	0.6	-5.5%
CC(C)(C)c1ccc(-c2nnc3sc(-c4ccncc4)nn23)cc1	12.6µM*	?	-6.2	-8.7	-3.0	3.3%
CCCSC1=N/C(=C\c2ccc([N+](=O)[O-])o2)C(=O)S1	20.6µM*	?	-7.0	-11.0	?	?
CN1CCN(C(=O)C[C@H]2CC[C@H]3[C@@H](COC[C@@H](O)CN3Cc3cccc(F)c3)O2)CC1	-12.7%	4.0%	11.9	-3.0	2.4	.
O=C(N/N=C/C(Br)=C\c1ccccc1)c1ccco1	6.51µM*	9.2µM*	?	-81.7*	-7.6	3.7%
SMILES	DT40 TDP1 CPT	DT40 TDP1 no CPT	IL1B secr inh	CtBP-E1A inh	Six1-Eya2 blk	TDP1 inh
Cc1nc2ccc(NC(=O)/C=C/C(=O)O)cc2nc1C	9.5%	4.8%	25.2	-17.5	-2.4	-2.5%
O=C(O)c1ccc2ncsc2c1	-1.4%	0.4%	-11.0	4.4	0.0	44.7µM*
O=C(NC(=S)NC(c1ccccc1)c1ccncc1)c1ccccc1 (stereo not drawn)	14.6µM*	11.6µM*	-79.4*	-5.5	-7.1	3.5%
C/C(=N\NC(=O)c1ccc(F)cc1)c1cccc(NC(=O)c2cccc(F)c2)c1	?	?	10.3	-1.3	12.5	2.9%
O=c1cc(N2CCN(c3ccccc3Cl)CC2)[nH]c(=O)n1Cc1ccc(F)cc1	4.61µM*	1.46µM*	18.2	-0.2	6.1	-1.9%
CCOC(=O)c1cc(-c2ccccc2)nc2nc(N(CC)CC)sc12	-2.7%	?	-53.9*	69.9	40.0	-5.1%[0.0935 µM]
O=C(Nc1nnc(C2CC2)s1)c1cccs1	-14.0%	9.3%	-1.0	-2.4	0.1	5.2%
CC(C)Nc1ncnc2c1ncn2[C@H]1CN(Cc2ccc(Cl)cc2)C[C@@H](CO)O1	?	?	2.3	-2.5	9.7	.
CCN(C(=O)c1cnc(NC(C)C)cc1C(F)(F)F)c1ccc(Cl)cc1	?	?	?	2.8	9.0	2.6%
CCCN(Cc1cccs1)C(=O)Nc1cc(Cl)c(OC)cc1OC	?	?	.	.	.	-2.9%
O=C(OCC1OC2C(Oc3nc(=O)ccn32)C1O)c1ccccc1 (stereo not drawn)	-2.5%	-11.4%	0.0	-3.8	5.7	4.2%
Clc1ccc(Cn2ncc3c(N4CCCCC4)ncnc32)cc1	16.4µM*	20.6µM*	-8.3	6.7	1.6	-2.3%
COc1ccccc1NC(=O)CSc1ncc2c(n1)-c1cc(Cl)ccc1N(C)S2(=O)=O	7.31µM*	10.3µM*	.	.	.	2.6%
Cc1cc(S(=O)(=O)N2CCCc3ccccc32)ccc1-n1cnnn1	?	?	-8.8	4.6	-0.2	.
Cc1csc(=O)n1CC(=O)OCC(=O)Nc1cc([N+](=O)[O-])ccc1Cl	-27.7%	-5.0%	-3.7	0.0	-1.1	0.0%
CNc1ccc(C=O)cc1Br	-5.8%	-23.0%	.	.	.	.
CC1(C)CC(=O)/C(=C(\O)Cc2ccccc2)C(=NCCCCCC(=O)O)C1	-14.7%	?	-1.3	-15.1	-0.3	0.0%
Cc1cc(-c2ccc(Cl)cc2)n2ncnc2n1	1.4%	4.5%	-14.1	3.4	3.8	2.7%
Cc1cccn2c(Nc3ccc4c(c3)OCCO4)c(-c3ccc(Br)o3)nc12	?	?	.	.	.	4.3%[12.3 µM]
O=C(CN1C(=O)NC(CCc2ccccc2)C1=O)Nc1cccc(Br)c1 (stereo not drawn)	?	16.4µM*	-27.6	4.3	-0.4	-0.1%
